The results in this text go back to ChEMBL document CHEMBL1961873, “Compounds: GSK PKIS; Assays: Nanosyn kinase panel” (2012).

Where “and” joins values, the source holds several entries; their conditions need not be identical. Equal entries are not always repeated.

Chain of Platelet-derived growth factor receptor alpha (Homo sapiens), P16234 [V561D] (P16234 whole entry V561D): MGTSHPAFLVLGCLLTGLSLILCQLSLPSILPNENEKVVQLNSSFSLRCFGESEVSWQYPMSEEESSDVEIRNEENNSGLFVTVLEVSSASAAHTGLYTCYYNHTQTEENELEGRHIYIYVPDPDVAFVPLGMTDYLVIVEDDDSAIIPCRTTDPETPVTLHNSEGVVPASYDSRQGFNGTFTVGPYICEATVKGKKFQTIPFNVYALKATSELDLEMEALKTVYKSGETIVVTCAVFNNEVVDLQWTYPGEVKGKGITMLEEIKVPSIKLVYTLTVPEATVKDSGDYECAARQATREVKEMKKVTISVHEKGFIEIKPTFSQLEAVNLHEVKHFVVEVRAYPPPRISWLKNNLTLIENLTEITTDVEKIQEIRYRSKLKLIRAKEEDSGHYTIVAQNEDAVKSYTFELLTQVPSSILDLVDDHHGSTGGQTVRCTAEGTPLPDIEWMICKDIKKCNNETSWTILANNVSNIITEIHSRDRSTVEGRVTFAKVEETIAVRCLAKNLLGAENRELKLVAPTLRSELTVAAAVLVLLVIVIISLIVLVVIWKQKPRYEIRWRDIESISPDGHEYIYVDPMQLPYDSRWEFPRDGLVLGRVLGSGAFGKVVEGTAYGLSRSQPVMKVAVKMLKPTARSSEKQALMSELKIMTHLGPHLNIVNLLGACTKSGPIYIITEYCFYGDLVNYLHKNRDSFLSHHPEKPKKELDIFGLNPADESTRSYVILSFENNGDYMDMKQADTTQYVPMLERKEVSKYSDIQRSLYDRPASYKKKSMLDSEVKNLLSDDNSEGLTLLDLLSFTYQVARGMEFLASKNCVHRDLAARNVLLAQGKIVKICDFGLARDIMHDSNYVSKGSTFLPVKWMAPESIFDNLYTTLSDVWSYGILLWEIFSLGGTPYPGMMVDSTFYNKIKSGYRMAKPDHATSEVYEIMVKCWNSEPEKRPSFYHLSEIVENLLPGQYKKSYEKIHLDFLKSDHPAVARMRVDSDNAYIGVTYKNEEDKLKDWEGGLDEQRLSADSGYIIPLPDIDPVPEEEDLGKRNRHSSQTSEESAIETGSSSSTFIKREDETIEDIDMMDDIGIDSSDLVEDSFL

One assay has as its system Platelet-derived growth factor receptor alpha (Homo sapiens), P16234 [V561D]. The note with it: at 1 µM.
For orientation: inhibition means the percentage by which the read-out fell short of the control. A high value points to strong suppression. Consider `COc1ccc(Nc2ncc(-c3ccccc3)o2)cc1OC`, for which the inhibition was 77%.

In turn, `CCS(=O)(=O)c1ccc(OC)c(Nc2ncc(-c3cccc(C(C)=O)c3)o2)c1` came in with an inhibition of 68.2%.

`CS(=O)(=O)Nc1ccc(-c2ccc3c(NC(=O)C4CC4)n[nH]c3c2)cc1` showed an inhibition of 26.5%.

As for `CS(=O)(=O)CCNCc1ccoc1-c1ccc2ncnc(Nc3ccc(OCc4ccccc4)cc3)c2c1`, the inhibition is 7.53%.

Molecule `NS(=O)(=O)c1ccc(N/N=C2\C(=O)Nc3ccc(C(=O)NCc4ccncc4)cc32)cc1` had an inhibition of 61.3%.

`CN1CCC(C(=O)Nc2n[nH]c3nc(-c4ccc(O)cc4)c(Br)cc23)CC1`: the inhibition is 19.9% and 16.1%.

In the case of `CN1CCN(Cc2ccc(-c3cc4ncnc(Nc5ccc(OCc6cccc(F)c6)c(Cl)c5)c4s3)o2)CC1`, the inhibition is 13.1% and 11.5%.

`COc1cc2c(cc1Nc1nc(Nc3cccc(F)c3C(N)=O)c3cc[nH]c3n1)N(C(=O)CN1CCN(C(C)C)CC1)CC2` gave an inhibition of 11.6%.

`COc1cccc(-n2ncc3c(N/N=C/c4ccc(C(=O)NCCN(C)C)cc4)ncnc32)c1` gave an inhibition of 85.5%.

Consider `CN(c1ccc(NC(=O)NCCN2CCOCC2)cc1)c1ccnc(Nc2ccc(CS(C)(=O)=O)cc2)n1`, for which the inhibition is 90.1%.

The molecule `Cc1nnc(-c2cccc(-c3ccc(C(=O)NCC4CC4)cc3)c2)o1` gave an inhibition of 3.3%.

On to `Cc1cc(O)cc(C)c1/C=C/c1cncc(C(N)=O)c1`, for which the inhibition turned out to be 55.5%.

In turn, `FC(F)(F)CNc1nccc(-c2cnn3ncccc23)n1` displayed an inhibition of 2.85%.

As for `NC(=O)c1ccc2c(-c3ccnc(NCCCO)n3)c(-c3ccc(F)cc3)nn2c1`, the inhibition is 14.3%.

`COc1ccc2ncn(-c3cc(O[C@H](C)c4ccccc4C(F)(F)F)c(C(N)=O)s3)c2c1`: the inhibition was 26.1%.

As for `COc1cc(Nc2ncc(-c3ccccc3)o2)cc(OC)c1`, the inhibition was found to be 64.3%.

The molecule `Fc1ccc(Nc2nccc(-c3c(-c4ccc(C(F)(F)F)cc4)nn4ncccc34)n2)cc1F` yielded an inhibition of 2.39%.

In the case of `COc1cc(N2CCN(C(C)C)CC2)ccc1Nc1nc(Nc2cccc(F)c2C(=O)O)c2cc[nH]c2n1`, the inhibition came out at 5.37%.

With `CC1(C)CC(n2cnc(-c3ccc(F)cc3)c2-c2ccnc(N)n2)CC(C)(C)N1`, the inhibition turned out to be 3.08%.

Molecule `COc1cccc(Nc2nccc(-c3cnn4ncccc34)n2)c1` had an inhibition of 64.1%.

With `COc1ccc(-c2nn3ncccc3c2-c2ccnc(Nc3ccc(F)c(F)c3)n2)cc1`, the inhibition worked out at 11.3%.

The molecule `CNC(=O)c1cncc(/C=C/c2ccccc2C)c1` returned an inhibition of 17%.

`Cn1c(-c2nonc2N)nc2cnccc21` yielded an inhibition of 3.93%.

Regarding `Nc1ncnc2occ(-c3ccc(NC(=O)Nc4cc(C(F)(F)F)ccc4F)cc3)c12`, the inhibition is 97.9% and 96.5%.

In turn, `CCOc1ccc2c(-c3ccnc(Nc4cc(OC)cc(C(F)(F)F)c4)n3)cnn2n1` showed an inhibition of 33.4%.

For `O=C1Nc2ccccc2/C1=C1\CCc2cc(O)ccc21`, the inhibition came out at 64.8%.

As to `O=C(O[C@H]1CN[C@H](C#Cc2cc3ncnc(Nc4ccc5c(ccn5Cc5cc(F)ccc5F)c4)c3s2)C1)N1CCOCC1`, the inhibition worked out at 5.97%.

For `CS(=O)(=O)CCNCc1ccc(-c2ccc3ncnc(Nc4ccc(OCc5cccc(C(F)(F)F)c5)cc4)c3c2)o1`, the inhibition worked out at 14.6%.

Consider `N#Cc1cccc(Nc2ncc(-c3ccccc3)o2)c1`, for which the inhibition is 36.8%.

`N#Cc1ccc2c(-c3ccnc(NC4CC4)n3)c(-c3ccc(F)cc3)nn2c1` had an inhibition of 8.16%.

In the case of `CNC(=O)c1sc(-n2cnc3cc(OC)c(OC)cc32)cc1OCc1ccccc1C(F)(F)F`, the inhibition came to 44.8%.

The next assay deals with Platelet-derived growth factor receptor beta (Homo sapiens) (UniProt P09619). The note with it: at 0.1 µM.
Chain of Platelet-derived growth factor receptor beta (Homo sapiens) (P09619 whole entry): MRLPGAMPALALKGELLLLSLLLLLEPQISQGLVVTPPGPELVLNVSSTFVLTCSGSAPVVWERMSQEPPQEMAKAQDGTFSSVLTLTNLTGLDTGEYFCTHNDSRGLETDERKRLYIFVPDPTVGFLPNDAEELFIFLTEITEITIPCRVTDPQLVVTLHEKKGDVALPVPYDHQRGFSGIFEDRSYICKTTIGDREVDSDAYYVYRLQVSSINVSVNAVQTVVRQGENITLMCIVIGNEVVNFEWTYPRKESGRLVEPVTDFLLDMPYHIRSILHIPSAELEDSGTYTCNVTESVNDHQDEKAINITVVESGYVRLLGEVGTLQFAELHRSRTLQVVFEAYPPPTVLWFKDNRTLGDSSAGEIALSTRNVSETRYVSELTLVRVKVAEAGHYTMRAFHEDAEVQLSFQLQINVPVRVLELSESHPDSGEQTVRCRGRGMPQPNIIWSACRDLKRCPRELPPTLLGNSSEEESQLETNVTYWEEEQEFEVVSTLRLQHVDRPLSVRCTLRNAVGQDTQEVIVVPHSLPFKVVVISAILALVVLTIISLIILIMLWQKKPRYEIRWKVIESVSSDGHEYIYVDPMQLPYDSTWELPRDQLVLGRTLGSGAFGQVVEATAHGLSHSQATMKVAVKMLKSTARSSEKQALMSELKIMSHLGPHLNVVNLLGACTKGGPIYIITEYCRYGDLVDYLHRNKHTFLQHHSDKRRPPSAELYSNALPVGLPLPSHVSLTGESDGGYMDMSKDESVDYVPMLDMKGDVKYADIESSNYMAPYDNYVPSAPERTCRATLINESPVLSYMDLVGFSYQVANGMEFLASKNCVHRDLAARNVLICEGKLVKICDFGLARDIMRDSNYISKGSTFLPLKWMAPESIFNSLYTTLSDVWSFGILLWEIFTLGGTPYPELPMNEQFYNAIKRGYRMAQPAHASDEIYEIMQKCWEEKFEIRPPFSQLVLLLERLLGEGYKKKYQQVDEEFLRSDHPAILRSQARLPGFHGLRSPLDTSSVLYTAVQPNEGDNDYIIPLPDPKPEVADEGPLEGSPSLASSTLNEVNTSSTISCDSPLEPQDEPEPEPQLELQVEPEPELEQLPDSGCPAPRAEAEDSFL
The molecule `COc1ccc(Nc2ncc(-c3ccccc3)o2)cc1OC` registered an inhibition of 25.5%.

As for `CCS(=O)(=O)c1ccc(OC)c(Nc2ncc(-c3cccc(C(C)=O)c3)o2)c1`, the inhibition worked out at 53.7%.

In the case of `CS(=O)(=O)Nc1ccc(-c2ccc3c(NC(=O)C4CC4)n[nH]c3c2)cc1`, the inhibition was 3.96%.

Molecule `CS(=O)(=O)CCNCc1ccoc1-c1ccc2ncnc(Nc3ccc(OCc4ccccc4)cc3)c2c1` yielded an inhibition of 0.39%.

Consider `NS(=O)(=O)c1ccc(N/N=C2\C(=O)Nc3ccc(C(=O)NCc4ccncc4)cc32)cc1`, for which the inhibition is 45.6%.

`CN1CCC(C(=O)Nc2n[nH]c3nc(-c4ccc(O)cc4)c(Br)cc23)CC1`: the inhibition was 7.32% and 7.22%.

On to `CN1CCN(Cc2ccc(-c3cc4ncnc(Nc5ccc(OCc6cccc(F)c6)c(Cl)c5)c4s3)o2)CC1`, for which the inhibition is 2.48% and 3.36%.

For the molecule `COc1cc2c(cc1Nc1nc(Nc3cccc(F)c3C(N)=O)c3cc[nH]c3n1)N(C(=O)CN1CCN(C(C)C)CC1)CC2`, the inhibition amounted to 1.46%.

`COc1cccc(-n2ncc3c(N/N=C/c4ccc(C(=O)NCCN(C)C)cc4)ncnc32)c1` showed an inhibition of 62.4%.

Molecule `CN(c1ccc(NC(=O)NCCN2CCOCC2)cc1)c1ccnc(Nc2ccc(CS(C)(=O)=O)cc2)n1` displayed an inhibition of 33.7%.

The molecule `Cc1nnc(-c2cccc(-c3ccc(C(=O)NCC4CC4)cc3)c2)o1` came in with an inhibition of 5.4%.

In turn, `Cc1cc(O)cc(C)c1/C=C/c1cncc(C(N)=O)c1` registered an inhibition of 9.04%.

In the case of `FC(F)(F)CNc1nccc(-c2cnn3ncccc23)n1`, the inhibition came to 2.11%.

`NC(=O)c1ccc2c(-c3ccnc(NCCCO)n3)c(-c3ccc(F)cc3)nn2c1`: the inhibition is 4.83%.

As to `COc1ccc2ncn(-c3cc(O[C@H](C)c4ccccc4C(F)(F)F)c(C(N)=O)s3)c2c1`, the inhibition was 6.65%.

`COc1cc(Nc2ncc(-c3ccccc3)o2)cc(OC)c1` registered an inhibition of 20.5%.

The molecule `Fc1ccc(Nc2nccc(-c3c(-c4ccc(C(F)(F)F)cc4)nn4ncccc34)n2)cc1F` yielded an inhibition of 2.15%.

In turn, `COc1cc(N2CCN(C(C)C)CC2)ccc1Nc1nc(Nc2cccc(F)c2C(=O)O)c2cc[nH]c2n1` showed an inhibition of 7.62%.

As for `CC1(C)CC(n2cnc(-c3ccc(F)cc3)c2-c2ccnc(N)n2)CC(C)(C)N1`, the inhibition came out at 5.64%.

Regarding `COc1cccc(Nc2nccc(-c3cnn4ncccc34)n2)c1`, the inhibition was found to be 23.9%.

On to `COc1ccc(-c2nn3ncccc3c2-c2ccnc(Nc3ccc(F)c(F)c3)n2)cc1`, for which the inhibition turned out to be 9.04%.

In turn, `CNC(=O)c1cncc(/C=C/c2ccccc2C)c1` displayed an inhibition of 6.6%.

As for `Cn1c(-c2nonc2N)nc2cnccc21`, the inhibition turned out to be 1.55%.

Consider `Nc1ncnc2occ(-c3ccc(NC(=O)Nc4cc(C(F)(F)F)ccc4F)cc3)c12`, for which the inhibition is 48.5% and 28.9%.

On to `CCOc1ccc2c(-c3ccnc(Nc4cc(OC)cc(C(F)(F)F)c4)n3)cnn2n1`, for which the inhibition worked out at 7.05%.

As for `O=C1Nc2ccccc2/C1=C1\CCc2cc(O)ccc21`, the inhibition turned out to be 11.3%.

`O=C(O[C@H]1CN[C@H](C#Cc2cc3ncnc(Nc4ccc5c(ccn5Cc5cc(F)ccc5F)c4)c3s2)C1)N1CCOCC1` returned an inhibition of 2.48%.

Take `CS(=O)(=O)CCNCc1ccc(-c2ccc3ncnc(Nc4ccc(OCc5cccc(C(F)(F)F)c5)cc4)c3c2)o1`: the inhibition came to 7.32%.

The molecule `N#Cc1cccc(Nc2ncc(-c3ccccc3)o2)c1` gave an inhibition of 7.37%.

Consider `N#Cc1ccc2c(-c3ccnc(NC4CC4)n3)c(-c3ccc(F)cc3)nn2c1`, for which the inhibition was 2.34%.

The molecule `CNC(=O)c1sc(-n2cnc3cc(OC)c(OC)cc32)cc1OCc1ccccc1C(F)(F)F` returned an inhibition of 9.81%.
